Assay results as given in PubChem BioAssay AID434973 (Sanford-Burnham Center for Chemical Genomics, 2010).
The campaign covered roughly 330,000 compounds. About 4,900 (1.5%) were called active. Many of the other results were omitted from the sample, so actives are more common in it than they were. A number with no mark means an inactive call.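 The calls were made as follows: active = inhibition above about 50% at the single test dose (limit read from the data); inactive = the rest.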

Target: Sentrin-specific protease 7 (Homo sapiens) (UniProt Q9BQF6)
Assay: blockers of human SENP7 peptidase activity – biochemical, luminescence, uHTS, primary screen (AID 434973);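 also: plate controls were DMSO with enzyme for no effect and no enzyme buffer wells for full effect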
Conditions: recombinant SENP7, Z-RLRGG-aminoluciferin luminescence, 40 min; at 5 µM; hits give high values

Structure (SMILES) | inhibition
CC(Oc1ccc(F)cc1F)C(=O)/C=C/N(C)C (configuration not stated) | 11.5%
Cc1ccc(S(=O)(=O)Nc2nc3ccccc3nc2N2CCc3ccccc3C2)cc1 | 86.2% (active)
COc1ccc(/C=C2/S/C(=N/N=C3\CC4CCC3(C)C4(C)C)NC2=O)cc1 (configuration not stated) | -4.16%
Cc1ccc(/C(N)=N/OC(=O)COc2ccc(Cl)c(C)c2)cc1 | -1.43%
COc1ccc(C2C(C(C)=O)=C(O)C(=O)N2CCc2c[nH]c3ccccc23)cc1 (configuration not stated) | 0.562%
COc1ccc(NC(=O)NN2CCN(C)CC2)c(OC)c1 | 0.214%
CCN1C(=O)c2cccc3c(S(=O)(=O)Nc4ccccc4O)ccc1c23 | 11.4%
CCN(CC)CCCNC(=O)COc1ccc2oc3c(c2c1)CCCC3 | 3.16%
COc1ccc(OCC(=O)NCCc2ccc(S(N)(=O)=O)cc2)cc1 | 7.31%
CCc1ccc(NC(=O)COC(=O)c2cccs2)cc1 | 17.2%
CC(=O)Nc1ccc(C(=O)Nc2cccc(S(=O)(=O)NC3=NCCC3)c2)cc1 | -0.0847%
COc1cc(OC)cc(/C(N)=N/O)c1 | 0.905%
CCC(C)(C(=O)NC1CCCC1)N(C(=O)CNC(C)=O)c1ccc(C)cc1 (configuration not stated) | -2.07%
COc1cccc(NC(=O)CN(C)CC(=O)Nc2ccc3c(c2)CCC3)c1 | 10.1%
COc1ccc(CCNC(=O)C(=O)NCC2OCCN2S(=O)(=O)c2ccc(OC)c(C)c2)cc1 (configuration not stated) | 2.59%
Cc1ccnc(N2C(=O)c3ccc([N+](=O)[O-])cc3C2=O)c1 | -0.103%
Cn1cccc1C(=O)OCC(=O)c1ccc(Br)s1 | 82.4% (active)
COc1ccc(Cc2nnc(SCC(=O)c3cccc([N+](=O)[O-])c3)n2C)cc1 | 73.6% (active)
O=C(N/N=C/c1ccc(Cl)c(Cl)c1)c1ccc2nc[nH]c2c1 | -0.0621%
O=C(Nc1ccccc1)c1nnsc1S(=O)(=O)c1ccc(Cl)cc1 | 7.61%
O=C(CSC(=S)N1CCOCC1)c1cc(Br)cc(Br)c1O | 1.34%
CC(=O)Oc1ccc2c(c1)C(=O)c1ccccc1C2=O | 12.2%
O=C(O)/C=C/c1ccc2c(c1)OCCO2 | 2.14%
O=C(Nc1cccc([N+](=O)[O-])c1)c1ccc2c(c1)OCO2 | 66.9% (active)
O=[N+]([O-])c1cc(S(=O)(=O)CCCN2CCOCC2)ccc1F | -6.87%
O=C(NC(=S)N1CCN(Cc2ccccc2)CC1)c1ccccc1 | 2.02%

Structure (SMILES) | inhibition
CC1CN(/C=C/C(=O)C(F)(F)F)CC(C)O1 (configuration not stated) | 1.13%
N#Cc1ccccc1NC(=O)c1ccc2c(c1)OCO2 | 2.46%
COc1ccccc1C1CCN(C(=S)Nc2ccc(Br)cc2)CC1 | 5.73%
CCC(=O)c1ccc(OCC(O)Cn2nc(C)c(C(C)=O)c2C)cc1 (configuration not stated) | 0.247%
O=C(c1ccccc1F)N(Cc1ccccc1)Cc1ccccc1 | -9.2%
O=C(Nc1ccc(S(=O)(=O)N2CCCCC2)cc1)C1CCN(C(=O)c2ccc(F)cc2)CC1 | -13.9%
Cc1ccn2cc(-c3nonc3C)cc2c1 | 4.32%
CCc1ccc(C(=O)COC(=O)c2ccco2)cc1 | 68.9% (active)
COc1ccccc1-c1nnc(-c2ccc(F)cc2)o1 | 50.3% (active)
COc1ccc(CC(=O)N2N=C(C)CC2(O)C(F)(F)F)cc1 (configuration not stated) | -2.12%
Clc1ccc2nc(CSc3ccccc3)cn2c1 | 66.1% (active)
CCCc1cc(C(=O)Nc2ccc(C(=O)OC)cc2)cs1 | -0.862%
COCCn1c(SC(C)C(=O)NC2CC2)nnc1-c1cccc(C)c1 (configuration not stated) | 1.39%
Clc1ccc(C2=CSC3=Nc4cccc5cccc(c45)N23)cc1 | 51.9% (active)
Cc1ccc(SCC(=O)Nc2ncc(C)s2)cc1 | -2.81%
COc1ccc(CNC(=O)CN(Cc2ccccc2Cl)C(=O)c2csnn2)cc1 | -0.595%
CC(C)(C)c1cc[n+](-c2[nH]c(=O)sc2/C=N/N=C(\[O-])c2ccccc2)cc1 | 1.22%
Cc1ccccc1N1CC(c2nc3ccccc3[nH]2)CC1=O (configuration not stated) | 4.87%
COc1ccc(CNC(=O)COc2ccccc2C(=O)c2cnn(-c3ccccc3)c2)cc1OC | 60.9% (active)
Cc1noc(C)c1COc1ccc2ccc(=O)oc2c1 | -8.22%
CC(C)NC(=O)c1ccc(Sc2ccccc2)c([N+](=O)[O-])c1 | 4.52%
COc1cc2ccccc2cc1C(=O)Nc1nc(C)c(C(C)=O)s1 | -4.32%
CCOc1ccc(C(=O)Nc2cccc(SC)c2)cc1 | 88.7% (active)
CC1CN(C(=S)SCC(=O)c2ccccc2)CC(C)O1 (configuration not stated) | 1.97%
COC(=O)c1oc2ccc(Br)cc2c1NC(C)=O | -6.53%
COc1ccc2nc(Nc3nc4cc5c(cc4s3)OCCO5)sc2c1 | 52.6% (active)

Structure (SMILES) | inhibition
O=C(NCc1cccnc1)c1cccnc1Sc1ccc(Cl)cc1 | 2.66%
O=C(/C=C/c1ccco1)Nc1ccc(Oc2ccccc2)cc1 | 63.9% (active)
O=C(CC(O)(C(F)(F)F)C(F)(F)F)Nc1ccc(Cl)c(Cl)c1 | 2.83%
CCC1C=C(c2ccccc2)C=CN=C1N(CC)CC (configuration not stated) | 2.68%
CCCc1cc(=O)oc2c(C)c(OCC(=O)NCc3ccccn3)ccc12 | 12.3%
COc1ccccc1CN(C)C(=O)c1cc2ccccc2o1 | 6.76%
O=C(N/N=C/c1ccc(OC(=O)c2ccccc2Cl)cc1)c1ccc(O)cc1 | 4.1%
Cc1ccc(CNC(=O)C2CCCN2C(=O)NCc2ccccc2)cc1 (configuration not stated) | -3.49%
Clc1ccc(COn2c(-c3ccc(Cl)cc3Cl)nc3ncccc32)cc1 | 0.814%
O=C(CCc1nc2sc3c(c2c(=O)[nH]1)CCCC3)NCC(=O)Nc1ccccc1Br | 2.2%
O=C1CC2(CCCC2)C(=O)N1CN1CCN(S(=O)(=O)c2ccc(F)cc2F)CC1 | -8.48%
COc1ccccc1C(CNC(=O)c1cccc(S(=O)(=O)Nc2ccc(F)cc2)c1)N(C)C (configuration not stated) | -6.57%
Cc1ccc(NC(=O)c2sccc2C)cc1[N+](=O)[O-] | 83.7% (active)
COC(CNC(=O)c1ccc2c(c1)ncn2-c1cc(C)cc(C)c1)OC | -3.05%
COc1cc(C(=O)NCc2nnc(SCC(=O)Nc3nc4ccc(C)cc4s3)o2)cc(OC)c1OC | 3.97%
CC(C)Sc1ncnc2c1cnn2-c1ccccc1 | 45.7%
COC(=O)c1ccc(NCC(=O)N2CCCCCC2)cc1 | -4.94%
CCc1ccc(OCC(=O)OCC(=O)c2c(N)n(C)c(=O)n(C)c2=O)cc1 | -1.23%
O=c1oc2ccccc2cc1-c1cn(-c2ccccc2)c(=S)[nH]1 | 99.2% (active)
CCCCN(CC(=O)NC(C)(C)C)C(=O)C(=O)Nc1ccc2c(c1)OCCO2 | -0.161%
S=c1[nH]nc(-c2cc(-c3ccccc3)n[nH]2)n1/N=C/c1c2ccccc2cc2ccccc12 | -9.51%
O=[N+]([O-])c1ccccc1N/N=C1\CCc2ccccc21 | 54% (active)
Cc1occc1C(=O)Nc1cccc(Cn2cccn2)c1 | 8.79%
Cc1noc(C)c1COC(=O)COc1ccc(-c2ccccc2)cc1 | 6.3%
COc1ccc(C(=O)Nc2ccccc2C(=O)N/N=C/c2ccc(O)c(OC)c2)cc1 | 101% (active)
